# Inconclusive results are not listed. Activity calls are given as the source filed them. Unless noted, no cut-off is given here; in the data, nearly all actives have AC50 up to about 26 µM.
# Experiments:
# [1] = viability loss in pontine glioma line – cell-based, SU-DIPG-XVII, MIPE5.0, CellTiter-Glo, qHTS, dose response (AID 1347060); conditions: CellTiter-Glo ATP luminescence;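 for AC50: cells exposed to compound for 48 hours before viability readout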
# [2] = viability loss in pontine glioma line – cell-based, SU-DIPG-XIII, MIPE4.0, CellTiter-Glo, qHTS, dose response (AID 1347061; cut-off not given, nearly all actives have AC50 up to about 37 µM;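 note: cells exposed to compound for 48 hours before readout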); conditions: CellTiter-Glo ATP luminescence
# [3] = viability loss in pontine glioma line – cell-based, JHH-DIPG-1, MIPE4.0, CellTiter-Glo, qHTS, dose response (AID 1347062; cut-off not given, nearly all actives have AC50 up to about 27 µM;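 for AC50: cells exposed to compound for two days before readout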); conditions: JHH-DIPG-1 viability, CellTiter-Glo ATP luminescence
# [4] = viability loss in pontine glioma line – cell-based, SU-DIPG-IV, MIPE4.0, CellTiter-Glo, qHTS, dose response (AID 1347063; cut-off not given, nearly all actives have AC50 up to about 30 µM;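 note: compound exposure lasted 48 hours before the viability readout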); conditions: CellTiter-Glo ATP luminescence
# [5] = viability loss in pontine glioma line – cell-based, SU-DIPG-XXV, MIPE5.0, CellTiter-Glo, qHTS, dose response (AID 1347065); conditions: CellTiter-Glo ATP luminescence;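 note: cells exposed to compound for 48 hours before ATP readout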
# [6] = growth inhibition of DIPG cells – cell-based, MIPE4.0 library, CellTiter-Glo luminescence, qHTS (AID 1347066; cut-off not given, nearly all actives have AC50 up to about 30 µM;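 note: cells exposed to compound for 48 hours before readout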); conditions: SU-DIPG-VI viability, CellTiter-Glo ATP luminescence
# [7] = JHH-DIPG-1 glioma cell viability, MIPE5.0 library, CellTiter-Glo luminescence, qHTS (AID 1347067); conditions: JHH-DIPG-1 glioma viability, CellTiter-Glo ATP luminescence;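 note: cells exposed to compound for 48 hours before readout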
# [8] = growth inhibition of DIPG cells – cell-based, MIPE5.0 library, qHTS (AID 1347068; cut-off not given, nearly all actives have IC50 up to about 30 µM;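 for IC50: cells exposed to compound for 48 hours before viability readout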); conditions: SU-DIPG-XXV viability
# [9] = compounds altering HSF1 focus formation in cells – imaging, Selleck Cancer Library (AID 1347162; in the data active = plate-normalised HSF1 focus index below about 0.46); conditions: human cells, HSF1 nuclear foci imaging, at 10 µM; SSMD: measured here: HSF1 foci SSMD mean; cell count: measured here: cell number; plate-normalised HSF1 focus index: stronger effect = lower value
# [10] = growth inhibition, single agent or in combination, cell-based, chromothripsis tumors, cisplatin or BGB combos (AID 1671449; in the data active = inhibition above about 80%;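 note: cells exposed for 96 hours; 0% = vehicle DMSO and 100% = killing by high DMSO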); conditions: LFS_MB_P medulloblastoma cells
# [11] = growth inhibition, single agent and combos, cell-based, chromothripsis tumors, cisplatin or BGB combos (AID 1671450; in the data active = inhibition above about 80%;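 note: cells exposed to compound for four days; 0% = vehicle DMSO and 100% = cell killing by high DMSO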); conditions: HDN33 neuroblastoma cells, stronger effect = higher value
# [12] = growth inhibition, single agents and combos, ICB984, cell-based, cisplatin or BGB combos, synergistic combos for chromothripsis tumors (AID 1671451; call rule not given here;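 note: cells exposed for 96 hours before readout; 0% = vehicle DMSO and 100% = killing by high DMSO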); conditions: ICB984 medulloblastoma cells, drug combinations, stronger effect = higher value
# [13] = growth inhibition, single agents and combos, HTB85, cell-based, BGB or cisplatin IC20 combos, synergistic combos for chromothripsis tumors (AID 1671453; in the data active = inhibition above about 80%;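 note: cells exposed for 96 hours before readout; 0% = vehicle DMSO and 100% = high DMSO killing control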); conditions: HTB85 osteosarcoma cells, drug combinations, stronger effect = higher value
# [14] = growth inhibition, MDA-MB-436, cell-based, BGB or cisplatin combos, synergistic combos for chromothripsis tumors (AID 1671458; call rule not given here;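 note: cells exposed for 96 hours; 0% = vehicle DMSO and 100% = killing by high DMSO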); conditions: MDA-MB-436 breast carcinoma growth inhibition, drug combinations, stronger effect = higher value
# [15] = BT084 cell growth, single and combined drugs, ICGC_MB145, cisplatin and BGB IC40 combos (AID 1671461; in the data active = inhibition above about 80%;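 note: cells exposed to drugs for 96 hours; 0% = vehicle DMSO and 100% = high DMSO full killing control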); conditions: BT084 medulloblastoma cells, drug combinations, stronger effect = higher value
# [16] = RCMB18 cell growth, single agent and combined, cisplatin and BGB IC40 combos (AID 1671462; in the data active = inhibition above about 80%;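 note: cells exposed to compound for four days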); conditions: RCMB18 medulloblastoma cells, stronger effect = higher value
# [17] = viability loss with induced miR-34 in A549 – imaging, A549 dox-inducible miR-34, nuclei and caspase counts, primary screen (AID 1347080;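 active = compounds whose cell count with miR-34 switched on is under 0.7 times the count with it off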); conditions: A549 miR-34 inducible, Hoechst nuclei count, 48 h
# [18] = MELAS cybrid and Rieske KO viability enhancers – cell-based, MELAS cybrids, Rieske KO mouse fibroblasts, CellTiter-Glo, primary screen (AID 1508586;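 active = mean z-score across replicates of 1.96 or higher in either the MELAS or the Rieske mutant cell line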;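 note: z relative to plate mean and SD of compound and empty wells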); conditions: low glucose
# [19] = viability loss in pontine glioma line – cell-based, SU-DIPG-XIII, MIPE5.0, CellTiter-Glo, qHTS, dose response (AID 1347064; cut-off not given, nearly all actives have AC50 up to about 23 µM); conditions: CellTiter-Glo ATP luminescence
smiles,measurement,setting,value
Cc1ccc([N+](=O)[O-])cc1S(=O)(=O)N(C)/N=C/c1cnc2ccc(Br)cn12,AC50,[1],132 nM (active)
same,AC50,[2],20.9 nM (active)
same,AC50,[3],33.2 nM (active)
same,AC50,[4],23.5 nM (active)
same,AC50,[5],118 nM (active)
same,AC50,[6],132 nM (active)
same,AC50,[7],166 nM (active)
same,IC50,[8],235 nM (active)
same,SSMD,[9],7.37
same,cell count,[9],7410
same,plate-normalised HSF1 focus index,[9],1.46 (inactive)
same,inhibition,"[10]; at 0.5 µM, stronger effect = higher value",-21.6% (inactive)
same,inhibition,"[10]; measured here: combination with BGB IC20, at 0.005 µM",-7.86%
same,inhibition,"[10]; measured here: combination with BGB IC40, at 0.005 µM",-33.9%
same,inhibition,"[10]; measured here: combination with BGB IC40, at 0.05 µM",-17.7%
same,inhibition,"[10]; measured here: combination with cisplatin, at 0.5 µM, stronger effect = higher value",-8.16%
same,inhibition,"[10]; measured here: combination with cisplatin, at 5 µM, stronger effect = higher value",118%
same,inhibition,"[11]; BGB combo, at 5 µM",98.8%
same,inhibition,[11]; at 0.5 µM,82.5% (active)
same,inhibition,"[11]; cisplatin combo, at 5 µM",99.4%
same,inhibition,"[11]; measured here: with BGB IC20 combination, at 0.5 µM",82.3%
same,inhibition,"[11]; measured here: with cisplatin IC20 combination, at 0.5 µM",89%
same,inhibition,"[11]; single agent, at 5 µM",99.6%
same,inhibition,"[12]; BGB IC20 combo, at 0.005 µM",93.2%
same,inhibition,"[12]; BGB IC40 combo, at 0.005 µM",89.9%
same,inhibition,"[12]; BGB IC40 combo, at 0.05 µM",99.2%
same,inhibition,[12]; at 0.5 µM,-28.7% (inactive)
same,inhibition,"[12]; cisplatin combo, at 0.05 µM",99.2%
same,inhibition,"[12]; cisplatin combo, at 0.5 µM",-32.2%
same,inhibition,"[12]; cisplatin combo, at 5 µM",-58%
same,inhibition,"[12]; measured here: 5 uM single agent, at 5 µM",-16.2%
same,inhibition,[13]; at 0.5 µM,84.8% (active)
same,inhibition,"[13]; measured here: with BGB IC20, at 0.5 µM",92.6%
same,inhibition,"[13]; measured here: with BGB IC20, at 5 µM",100%
same,inhibition,"[13]; measured here: with cisplatin IC20, at 0.5 µM",90.8%
same,inhibition,"[13]; measured here: with cisplatin IC20, at 5 µM",99.6%
same,inhibition,"[13]; single agent, at 5 µM",99.9%
same,inhibition,[14]; at 0.5 µM,77.8% (inactive)
same,inhibition,"[14]; measured here: BGB combination, at 0.5 µM",73.3%
same,inhibition,"[14]; measured here: BGB combination, at 5 µM",54%
same,inhibition,"[14]; measured here: cisplatin combination, at 0.5 µM",77.3%
same,inhibition,"[14]; measured here: cisplatin combination, at 5 µM",74.2%
same,inhibition,[15]; at 0.5 µM,17.8% (inactive)
same,inhibition,"[15]; cisplatin combination, at 0.5 µM",8.05%
same,inhibition,"[15]; cisplatin combination, at 5 µM",-42.9%
same,inhibition,"[15]; measured here: BGB IC40 combination 0.05 uM, at 0.05 µM",16.7%
same,inhibition,"[15]; single agent, at 5 µM",-25%
same,inhibition,[16]; at 0.5 µM,68.3% (inactive)
same,inhibition,"[16]; cisplatin combo, at 5 µM",59.8%
same,inhibition,"[16]; measured here: BGB IC40 combination, at 0.05 µM",-12.7%
same,inhibition,"[16]; measured here: combination with cisplatin, at 0.5 µM",58.3%
same,inhibition,"[16]; single agent, at 5 µM",76.8%
O=C(Nc1cccc(Nc2ncc(Br)c(NCCc3cnc[nH]3)n2)c1)N1CCCC1,AC50,[1],4170 nM (active)
same,AC50,[2],16600 nM (active)
same,AC50,[3],16600 nM (active)
same,AC50,[4],16600 nM (active)
same,AC50,[5],1660 nM (active)
same,AC50,[6],14800 nM (active)
same,AC50,[7],3720 nM (active)
same,outcome,[8],inactive
same,fold change,"[17]; stronger effect = lower value, cell number ratio, induced over uninduced",0.952 (inactive)
same,fold change,[17]; measured here: relative caspase fold change +Dox/-Dox,0.914
same,cell count,"[17]; measured here: total cells with miR-34 induction, stronger effect = lower value",2420
same,cell count,[17]; measured here: total cells without miR-34 induction,2540
same,z-score,"[18]; MELAS cybrid survival, CellTiter-Glo 48 h, stronger effect = higher value",-0.631 (inactive)
same,z-score,"[18]; Rieske KO mouse fibroblast survival, CellTiter-Glo 72 h",0.495
Cc1cc2c(cc1C1(c3ccc(C(=O)O)cn3)CC1)C(C)(C)CCC2(C)C,outcome,[1],inactive
same,outcome,[2],inactive
same,outcome,[3],inactive
same,outcome,[4],inactive
same,outcome,[19],inactive
same,outcome,[8],inactive
same,SSMD,[9],2.63
same,cell count,[9],7020
same,plate-normalised HSF1 focus index,[9],1.16 (inactive)

# Reference: PubChem BioAssay
